Among the data in PubChem BioAssay (NCI) are growth values, retold here.

Some test systems named below: HCT-15 colon; HT29 colon; SNB-75 CNS; SNB-19 CNS; U251 CNS; PC-3 prostate; SK-MEL-5 melanoma; UACC-62 melanoma; LOX IMVI melanoma; SK-MEL-28 melanoma.
Common to all, as to assay: NCI-60 one-dose screen, 48 h (100 = growth as untreated, 0 = no growth, -100 = all killed)
Conditions in all cases: 10 µM unless noted

About 83,000 compounds went through this panel and 20% of them were active in at least one assay; those are over-represented in the sample as a whole.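 48-hour exposure, single concentration, 96-well plates; percent growth endpoint where 0 means no net growth. Active: below 10.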 Unmarked numbers belong to inactive results. Calls of active or inactive are those of the source.

For the molecule `COc1cccc(NC(=O)Nc2ccc(Oc3ncnc4[nH]c(C)c(C)c34)cc2)c1`, the growth in the test on HCT-15 colon was 87.9%; with HT29 colon it was 75.4%; in the test on SNB-75 CNS it was 87.2%; in the test on SNB-19 CNS, 89.7%; with U251 CNS it was 76.9%; with PC-3 prostate, 80.8%. The growth in the test with SK-MEL-5 melanoma was 88%; in the test on UACC-62 melanoma, 74.2%; with LOX IMVI melanoma, -54.9% (active); in the test with SK-MEL-28 melanoma it was 103%.
Take `C=C1C(=O)O[C@H]2[C@H]1CCC(/C=N/c1ncc(Br)cc1N)=C\CC[C@@]1(C)O[C@@H]21`: the growth is -45.3% (active) with HCT-15 colon; -18.6% (active) in the test with HT29 colon; 85.3% in the test with SNB-75 CNS; 44.2% with SNB-19 CNS; 47.9% with U251 CNS; 26.7% with PC-3 prostate. For the same molecule, the growth was 39.9% with SK-MEL-5 melanoma, 22.5% with UACC-62 melanoma, -75.3% (active) with LOX IMVI melanoma and -25.8% (active) in the test with SK-MEL-28 melanoma.
Regarding `COc1ccc2c(c1)OC13Oc4cc(OC)ccc4C=C1CCCCC3=C2`, the growth was 92.6% in the test with HCT-15 colon; 71.5% in the test with HT29 colon; 89.8% with SNB-75 CNS; 106% in the test on SNB-19 CNS; 89.7% with U251 CNS; 69.6% in the test with PC-3 prostate. Further, the growth in the test with SK-MEL-5 melanoma is 91.5%; in the test on UACC-62 melanoma, 89.4%; in the test on LOX IMVI melanoma, 99.8%; in the test on SK-MEL-28 melanoma, 111%.
Take `CC(=O)c1cnc(-c2ccccc2)nc1CBr`: the growth in the test with HCT-15 colon was 63.5%; with HT29 colon, 43.5%; in the test on SNB-75 CNS, 73.4%; in the test with SNB-19 CNS, 81%; in the test on U251 CNS, 79.5%; in the test on PC-3 prostate it was 73%. Moreover, the growth was 91.6% with SK-MEL-5 melanoma, 84.3% in the test with UACC-62 melanoma, -39.9% (active) in the test on LOX IMVI melanoma and 104% in the test with SK-MEL-28 melanoma.
With `COc1ccc(-c2[nH]c3ccccc3c2C=C(C#N)C#N)cc1`, the growth in the test on HCT-15 colon was 18%; in the test with HT29 colon, 10.3%; with SNB-75 CNS, 0.534% (active); with SNB-19 CNS it was 67%; in the test on U251 CNS it was 27.8%; in the test with PC-3 prostate it was 19.1%. Also, the growth is 2.62% (active) in the test with SK-MEL-5 melanoma, 15.2% in the test on UACC-62 melanoma, 31.4% in the test with LOX IMVI melanoma and 44.5% in the test with SK-MEL-28 melanoma.
Regarding `CO[C@@]12C=C[C@@]34CCC(=O)N3c3ccccc3[C@@H](O1)C4C2`, the growth was 104% in the test on HCT-15 colon; 101% with HT29 colon; 90.5% in the test on SNB-75 CNS; 99.1% in the test with SNB-19 CNS; 99.7% in the test on U251 CNS; 100% in the test with PC-3 prostate. Also, the growth in the test on SK-MEL-5 melanoma is 104%; in the test on UACC-62 melanoma it was 94.5%; in the test on LOX IMVI melanoma it was 96.9%; with SK-MEL-28 melanoma, 113%.
As for `CCOCCc1c(O)nc(SC)[nH]c1=O`, the growth is 98.2% in the test on HCT-15 colon; 101% in the test on HT29 colon; 78.7% in the test with SNB-75 CNS; 95.9% in the test with SNB-19 CNS; 103% in the test with U251 CNS; 91.1% in the test with PC-3 prostate. Further, the growth in the test on SK-MEL-5 melanoma is 103%; in the test on UACC-62 melanoma, 98.1%; with LOX IMVI melanoma it was 105%; in the test on SK-MEL-28 melanoma, 99.2%.
With `O=C1CS/C(=N/c2nnc(-c3ccc(O)cc3)s2)N1`, the growth in the test with HCT-15 colon is 101%; with HT29 colon, 103%; in the test on SNB-75 CNS, 111%; with SNB-19 CNS, 108%; with U251 CNS, 101%; in the test on PC-3 prostate, 99.5%. Further, the growth with SK-MEL-5 melanoma was 102%; in the test on UACC-62 melanoma, 108%; in the test with LOX IMVI melanoma, 92.2%; in the test on SK-MEL-28 melanoma, 110%.
In the case of `O=C1NCc2ccc3c(-c4cccc(Cl)c4)c[nH]c3c21`, the growth is 27.2% with HCT-15 colon; 7.64% (active) in the test with HT29 colon; 13.2% with SNB-75 CNS; 28.6% in the test with SNB-19 CNS; 16.3% in the test on U251 CNS; 17.2% in the test on PC-3 prostate. Further, the growth was 31.2% with SK-MEL-5 melanoma, 27% in the test with UACC-62 melanoma, 35% in the test with LOX IMVI melanoma and 62.2% with SK-MEL-28 melanoma.
For the molecule `N#Cc1ccc(C2C3=C(CCCC3=O)OC3=C2C(=O)c2ccccc2C3=O)cc1` (stereo not given), the growth in the test with HCT-15 colon was 74.5%; in the test with HT29 colon, 97.1%; in the test with SNB-75 CNS, 62.6%; with SNB-19 CNS it was 105%; with U251 CNS it was 70%; with PC-3 prostate, 72.6%. Moreover, the growth in the test with SK-MEL-5 melanoma was 61.1%; in the test on UACC-62 melanoma, 35.1%; with LOX IMVI melanoma, 9.4% (active); with SK-MEL-28 melanoma, 112%.
Consider `O=C(O)c1cn(C2CC2)c2cc(N3CCN(Cc4nnc(Nc5ccccc5)o4)CC3)c(F)cc2c1=O`, for which the growth in the test on HCT-15 colon is 101%; with HT29 colon it was 93.8%; in the test on SNB-75 CNS, 82.2%; with SNB-19 CNS, 108%; in the test on U251 CNS, 105%; in the test on PC-3 prostate it was 105%. Also, the growth with SK-MEL-5 melanoma is 106%; with UACC-62 melanoma, 100%; with LOX IMVI melanoma, 87.9%; in the test on SK-MEL-28 melanoma it was 100%.
For `CCOCc1nc2ccccc2c(=O)[nH]1`, the growth in the test on HCT-15 colon was 97.2%; in the test on HT29 colon, 95.9%; with SNB-75 CNS it was 99.2%; in the test on SNB-19 CNS it was 101%; with U251 CNS, 102%; in the test on PC-3 prostate, 95.2%. Further, the growth was 104% with SK-MEL-5 melanoma, 102% with UACC-62 melanoma, 99.8% with LOX IMVI melanoma and 106% in the test on SK-MEL-28 melanoma.
As for `O=C(CCCC(=O)Nc1ccc(-n2nnc3cc(Cl)c(Cl)cc32)cc1)Nc1ccc(-n2nnc3cc(Cl)c(Cl)cc32)cc1`, the growth in the test with HCT-15 colon is 74.1%; in the test on HT29 colon, 43.8%; in the test with SNB-75 CNS, 30.4%; in the test on SNB-19 CNS it was 29.8%; in the test on U251 CNS it was 28.7%; with PC-3 prostate it was 19.4%. The growth with SK-MEL-5 melanoma was 42.2%; in the test with UACC-62 melanoma, 30.8%; in the test on LOX IMVI melanoma, 50.9%; in the test on SK-MEL-28 melanoma it was 57.9%.
